# Screen size: about 53,000 sequences; about 3,700 (7%) were called active.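 Rule for the calls: active = gene knockdowns whose robust z-score for IL-1 alpha signal is at least 2 or at most -2, so actives lie on both sides; inactive = the rest.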 Many of the other results were omitted from the sample, so actives are more common in it than they were.
# Test: Components of the Cytosolic LPS Sensing Pathway: Gene Identification via Genome-wide siRNA Screen
# Conditions: RAW264.7 macrophages, IL-1a HTRF, actives lie on both sides, screened at 100 nM (by protocol), cells primed 5 h with Pam3CSK4 first
# Source text: Non-canonical inflammasome activation by cytosolic LPS is a critical component of the host response to Gram-negative bacterial infection, however we lack a comprehensive understanding of the cellular processes that control this pathway. Here we describe a genome-wide siRNA screen to identify genes regulating the mouse macrophage IL-1 alpha response to cytosolic LPS.
# RAW264.7 cells were maintained in complete DMEM media, comprising DMEM with 4.5 g/L glucose, 10% FBS (Gemini Bio-Products, West Sacramento, CA), 2 mM Glutamine (Lonza) and 20 mM HEPES (Lonza), hereafter complete DMEM.
# The RNAi screen was conducted in 384-well format using the Ambion Silencer Mouse Genome siRNA Library (#4391425), which consists of three unique, nonoverlapping, nonpooled siRNAs for each of 17,000 gene targets. siRNA reagents ([…]) were stamped into 384-well white flat-bottom microplates (Corning, 3570) using a Velocity11 VPrep liquid handling system (Agilent) integrated into a BioCel robotic platform (Agilent) in columns 1-22, leaving columns 23-24 empty for negative (Ambion, Negative control #1) and positive (mouse Casp4) controls, respectively. The median value of each plate's negative control column was used to normalize sample wells, and the positive control was used to assess transfection efficiency and assay performance.
# Lipofectamine RNAiMAX Transfection Reagent ([…]; Invitrogen) was added in […] serum-free, antibiotic-free media to plate wells using a Thermo Scientific Matrix WellMate and Microplate Stacker. Plates were incubated for 45 min at room temperature to allow for the sufficient formation of siRNA-lipid complexes. Cells were seeded at a density of 1x10^4 cells per well in 20 microL media containing 20% (vol/vol) FBS without antibiotics. The final concentration of siRNA in each well was 100 nM. Cells were cultured for 48h at 37 degrees C in 5% CO2 before addition of […] of TLR ligand Pam3CSK4 for 5 hours. The medium was then removed, replaced with […] growth media and cell were transfected with […] of LipidA and TransIT-TKO (Mirus) for 24 hour. At the end of the LipidA treatment, […] of supernatant was transferred to a 384 Greiner Bio-one non-binding low volume plate and […] of IL-1a HTRF reagent (Cisbio, 62MIL1APEH) was added and incubated at room temperature overnight. The plates were read on an EnVision plate reader (PerkinElmer). Cell viability was measured by adding 20ul Cell Titer Glo to the original plate and running a luminescence read on the EnVision. The quantified IL-1a signal for each siRNA gene-targeted well was divided by the median of the negative control wells and multiplied by 100 to achieve a negative control normalized value for each well/siRNA. This normalized value was then used to generate a robust z-score by first taking the log of each value and then by subtracting the median and dividing by the […].
row,Sequence,z-score
1,GGGCAAGAACAACUCACUUTT against 4933404G15Rik,-2.93 (active)
2,CCGAUUGAUAAAGUCACAUTT against Zfat,0.241 (inactive)
3,GCCGAUUCUUCAAUGUGCGTT against Ribc1,-0.242 (inactive)
4,GGGUUGUUGAGACUUCCACTT against Hmbs,2.79 (active)
5,GGGUUUCUGUUAAUCCACATT against H3c8,-1.38 (inactive)
6,GCUUCUGAUAGAUCAUAAGTT against Aoc3,-0.276 (inactive)
7,CGAAGUGACAAUAAAUCAGTT against Snapc5,-0.0661 (inactive)
8,GGCUUUCAGUUAUUUGACATT against Zfp709,-0.636 (inactive)
9,GGAUGUACUUUGUUAAGGCTT against Tert,2.78 (active)
10,CCAUUUAUGGGUUUUCUCUTT against Taar7b,0.12 (inactive)
11,GGGACUUAGAAACAAUCCATT against Hsd3b4,1.77 (inactive)
12,GGUGAAUGUGUGGAUUAUCTT against Itih2,-0.684 (inactive)
13,CCCACAGUAAAUUCAACGGTT against Gm5069,0.00754 (inactive)
14,CCUGGAGGAGUAUUUACACTT against H2-Ob,-1.17 (inactive)
15,GCCUGCUAUUUAAUUCAUATT against Fam168a,-0.671 (inactive)
16,CGGCAUGCUGUGGAAAAAGTT against Btrc,-0.869 (inactive)
17,GGAAACCUUUUCAUUAACATT against Il23r,0.138 (inactive)
18,GGUGAUUCCAUUACCUAGUTT against Pde12,0.572 (inactive)
19,CCUGUUUCUGACCUAAUACTT against Syn1,-0.088 (inactive)
20,GGGUGAAUUUCCACCUUAUTT against Sgce,-0.521 (inactive)
21,GGUGAAAGACCACAAAUUCTT against Prkca,-0.824 (inactive)
22,CCUCUUUGGGACUAUAGACTT against Olfr1357,-0.378 (inactive)

row,Sequence,z-score
1,GCGUGAACCUCCUUCUUGATT against Ramp3,-1.29 (inactive)
2,GGCACUUUCGGGAAUUCACTT against Nup160,-2.5 (active)
3,GGCAAAUAUUCAGUUUGGATT against Scarb2,-0.00406 (inactive)
4,GCAACAAUAUUGCUCUAGATT against Galntl6,-0.452 (inactive)
5,CCACGAUAUUCCAGGUCUGTT against AF067063,-1.54 (inactive)
6,GGCAAAAUGAUCUGCUUUCTT against Trim69,-0.125 (inactive)
7,GGAAUUCAGCUUUGUGCAATT against Asl,0.764 (inactive)
8,GGAACCAACCAGGAGAAAUTT against Ms4a4d,-2.58 (active)
9,GGUUGUGGUCUUUGUUCUGTT against Olfr923,-1.11 (inactive)
10,GGUGGAGAAACAAAUUAGUTT against Rab9,1.47 (inactive)
11,GGGACCAGAUGAAGAAGGATT against Coq4,0.267 (inactive)
12,GGAUCCAGAAAGUCCAGAUTT against Nt5c3b,0.918 (inactive)
13,GCUUCUAAGCUUUAGAGGGTT against Rassf10,-1 (inactive)
14,CCAAUUGUGAGAAGAGUGUTT against Cog7,-0.46 (inactive)
15,GGCAUGGAAGGCUAAACAGTT against Slc25a17,-1.98 (inactive)
16,GGAAAGAAAGACUAGUAAATT against Cpne1,0.815 (inactive)
17,GCUGAACGUGAGAUUGUGCTT against Acta1,1.33 (inactive)
18,GCCUCUUAAUGCUUUUGUATT against Sfxn1,-0.272 (inactive)
19,GGUAGACAAGAUCAUCGGATT against Dsc3,0.711 (inactive)
20,GGCGAUUAAACUAUACAUUTT against Rrm2,0.0358 (inactive)
21,GGUGCUAUUCAUCUGCACGTT against Lonp1,-1.09 (inactive)
22,GGUUGAGUAGUUGAUUUUCTT against Hemgn,0.663 (inactive)

row,Sequence,z-score
1,GGGAAUUUACCAAGUACCCTT against Nedd9,1.53 (inactive)
2,CCAUCAAGCGAUUUGUGGUTT against Rnf103,-0.156 (inactive)
3,GCUGUUGUUUGCUAGCAAATT against Lipa,0.973 (inactive)
4,GCGAGAUUCUUAAAGAAAUTT against Brdt,0.645 (inactive)
5,GGUUUAAGAAAAAAGGAGCTT against Rab43,-0.182 (inactive)
6,GGAAAUAUGAUAGAAUGCCTT against Pramel32,0.17 (inactive)
7,GGAGGUGAAAGGCAAAACUTT against Poldip2,-0.122 (inactive)
8,GGUAUAUCCCUCACAAAAGTT against Dnah2,-1.69 (inactive)
9,GGUCAAUGGCCACAAGUUCTT against Prkce,0.421 (inactive)
10,GGCUGUUUCUGUCAUGGUUTT against Nup133,0.383 (inactive)
11,GGAGACUUCAGUGCCUCUUTT against Slc16a11,2.45 (active)
12,GGACAUUGACGCAUAGGGATT against Arsa,-0.232 (inactive)
13,GCAGACAGAUCGCUUCAACTT against Dok4,-0.882 (inactive)
14,CGCAUGAUAACUAGAGAAUTT against Slitrk3,-0.269 (inactive)
15,CGAUGAUGAACGAUGGACATT against Mmp3,2.47 (active)
16,GGUAUAAAGAACUCUGUCATT against Cep78,-2.49 (active)
17,GGAUGACCUCAUGCUUAUUTT against Prss37,-2.31 (active)
18,GCGAAACUUCCAGAUCUAGTT against Cnot11,2.14 (active)
19,GCUAAACACGCUGAAUAUUTT against Phf10,0.107 (inactive)
20,GGUACACAUGAGACAAUAUTT against Whamm,-2.18 (active)
21,GGGAUUGGCUACGACUUCATT against Cbs,2.06 (active)
22,GGAAUAUCUGAUAUCAGUATT against Mdga2,0.0727 (inactive)

row,Sequence,z-score
1,GGUUAUCCAGAGAGUGCAUTT against Arl4d,1.01 (inactive)
2,GGGUAGUCACUCAAUAAAUTT against Pear1,-0.54 (inactive)
3,GCGAGCUAAUGUCACAUUCTT against Il17ra,3.74 (active)
4,GCUCCGGAAAGUAAGCAGATT against Tnfrsf26,0.259 (inactive)
5,GGCGGUACCUCUUCUUCAUTT against Aipl1,2.32 (active)
6,GGUAUGUCUAAGAAAACCATT against Pi4ka,0.173 (inactive)
7,GGCUCUAUGUUUAUAAUGATT against Olfm5,-2.07 (active)
8,CGAUGUGGACGAGAAGCUATT against Asap2,-0.702 (inactive)
9,GCUCAUUCUUACCAAUCUCTT against Vsig2,-2.25 (active)
10,GGUCAACAGAAUGAAAAAUTT against Runx1t1,-0.211 (inactive)
11,GGGACAACACAUUAACUUATT against Uckl1,1.41 (inactive)
12,GGAGUUUUGGGUGAUGAUATT against Olfr974,-2.41 (active)
13,GGACCAUCACUUCCAGCUATT against Rab1b,-0.726 (inactive)
14,GCAAGAACAUUAUGAAAGUTT against Epb41,0.905 (inactive)
15,GGAAUACUGAAUUUAAGGATT against Olfr1416,1.25 (inactive)
16,GGCAUCCUUGAGCUUUAAATT against Nufip2,-0.0213 (inactive)
17,CCAACAGCAACGAUGACAATT against Thoc5,-2.94 (active)
18,GGAUCACAGAAUAGAACAATT against Hpgds,0.237 (inactive)
19,GCACUUUACGAGUAUGUAATT against Gnl1,-1.74 (inactive)
20,GCCAUGUUCUUUGCUCCCATT against Pigl,-1.8 (inactive)
21,GGAGACUUGCUAAAUGCCCTT against Fkbp7,-0.0461 (inactive)
22,GGUACACUACAUGACUCAUTT against Sall4,2.35 (active)

row,Sequence,z-score
1,GGCAGAACCCACUGAGAAATT against Pakap,-0.349 (inactive)
2,CCAAGGAGCAUUCUUUGGUTT against 1700024B05Rik,-0.0487 (inactive)
3,GGACAAACCUUGGAAGAUUTT against Ccdc166,-0.24 (inactive)
4,CCCUACCCAGUUUCAGUUGTT against Phf12,0.206 (inactive)
5,GGAGACCCACUACAUGACUTT against H2-M2,-0.982 (inactive)
6,GGACUUUGUACAUUGUUUUTT against Actb,2.2 (active)
7,GGUCUGUGCAAGCAAAUCGTT against Cacng2,-0.153 (inactive)
8,CCAGUUUCAGAUCAGAUUATT against Zfp747,0.729 (inactive)
9,GGAUUUUCACCAACAGCCUTT against Gh,0.046 (inactive)
10,GGAUAACCGUAUUAAUUUCTT against Gm2a,0.709 (inactive)
11,GGUCAAGUCACUGGUGACGTT against Fabp3,-1.73 (inactive)
12,GGACAUUAACGAGCUGAACTT against Ube2m,0.67 (inactive)
13,GGUUGUGACUACACUAUGGTT against Zfp456,-1.7 (inactive)
14,GGACCUUGAGAAAGUAGUCTT against Ms4a10,0.651 (inactive)
15,UCAGCUGGUUUUAAUCUCUTT against Olfr1029,-0.193 (inactive)
16,GCAUCACUGGAAAUCUUACTT against Olfr807,-2.31 (active)
17,GGAAACCUGAUUAUCAUCATT against Olfr791,-0.337 (inactive)
18,GGUUAUUUCUCUCUCCCUATT against Creld1,0.524 (inactive)
19,GGUCUUCAACCCUGUUUGGTT against Gpsm3,0.329 (inactive)
20,GGACUUGAAAGACGAGAUATT against Cyp19a1,0.31 (inactive)

# Reference: PubChem BioAssay AID1508600 (Functional Genomics Laboratory (NCATS/FGL), 2020)
